# Source: PubChem BioAssay (National Center for Advancing Translational Sciences (NCATS))
# An excerpt weighted towards active compounds, which were near 13% of everything screened.
# Pf growth 48h: P. falciparum growth inhibition at 48 hours (one generation); P. falciparum luciferase growth in erythrocytes, 48 h; Potency, µM (top dose mostly 28.7 µM), most hits filed as inhibitors; actives 5.9% (n = 310,000); AID 504832
#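 In quantitative HTS format, infected erythrocytes bearing luciferase-reporter parasites were treated for a single generation at 37 C. Luminescence after adding detection reagent served as the growth measure.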
# HCV inh: HCV inhibition; Huh7.5.1 HCVcc-Cre infection, luciferase reporter, 44 h; AID 651820; actives 3.4% (n = 340,000); Potency, µM (highest dose often 41.8 µM), most hits filed as inhibitors
#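 Infectious HCV cell culture screen: compound-treated cells (1,000/well, pre-plated 4 h) are infected with HCVcc-Cre at roughly 0.5 moi and grown 44 h. Infection is quantified by luciferase signal after 15 min substrate incubation at room temperature.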
# HCMV antiviral: inhibitors of human cytomegalovirus; HFF cells, HCMV-luciferase reporter, 72 h; hits give low values; activity change, negative = inhibition, % at 57.5 µM; actives 4.5% (n = 410,000); AID 1259415; in the data active = activity change below about -60%; inconclusive = no clear call, values can overlap the other calls; inactive = above about -39%
#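 Screen run at 2 compound doses on HFFs infected with reporter HCMV, MOI 1 PFU/cell. Luciferase activity from cell lysates at 72 h post infection gave inhibition relative to buffer-only and Salinomycin wells.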
# Pf growth 96h: inhibits malaria parasite growth, 96 h; actives 6.9% (n = 320,000); Potency, µM (titrated, usually from 28.7 µM), usual class: inhibitors; P. falciparum luciferase reporter growth, 96 h
#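 Readout is luminescence from an integrated firefly luciferase in P. falciparum. Red cells, 2% hematocrit and 0.05% parasitemia final, were cultured with compound through two parasite generations (96 hours) at 37 C, 5% CO2.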
# Numbers stand for hits; - = inactive; ? = inconclusive; . = no result shown; [ ] = dose if it differs, or a comment. Unless noted, calls come from the whole dose curve; as a rule, active = well fitted inhibition curve with a large enough effect; inconclusive = small, poorly fitted or top-dose-only effect, or another doubt; inactive = no such curve, though single readings can be large or run the other way.
SMILES,Pf growth 48h,HCV inh,HCMV antiviral,Pf growth 96h
CCn1cc(C(=O)NCC(C)C)c(=O)c2cc(F)c(N3CCN(C)CC3)cc21,-,-,-,-
Cc1ccc(-c2nc3ccsc3c(=O)[nH]2)cc1,2.1µM,-,-,-
Cc1cc2c(s1)c(C#N)c(C(=O)NCc1ccccc1F)n2C,-,.,.,-
Cc1ccccc1CC1(CO)CCCN(Cc2ccn[nH]2)C1 (stereo unspecified),-,-,-,12µM
Cc1c(Cl)cccc1NS(=O)(=O)c1ccc2[nH]cc(C(=O)NC3CCCC3)c(=O)c2c1,.,.,-,.
COc1ccc2c(c1)C(c1cccs1)=NNC(c1ccncc1)=N2,-,11.2µM,-,?
COc1ccc(Nc2nccc3c2cc(-c2cccc(C(F)(F)F)c2)n3C)c(OC)c1,.,.,-,.
Cc1ccccc1C(=O)N1CCC(C(=O)Nc2ccc(S(=O)(=O)N3CCCCC3)cc2)CC1,?,13µM,-,?
Cn1c(=O)c(C(=O)Nc2ccccn2)c(O)c2ccccc21,-,-,?,10µM
C#CCOCCOCCOCCNc1nc(N2CCN(C(=O)[C@H](CCCCN)n3cc(CN)nn3)CC2)nc(N2CCN(C(=O)[C@H](CCCCN)n3cc(CN)nn3)CC2)n1,.,-,-,.
C=CC[C@@H]1/C=C(\C)C[C@H](C)C[C@H](OC)[C@H]2O[C@@](O)(C(=O)C(=O)N3CCCC[C@H]3C(=O)O[C@H](/C(C)=C/[C@@H]3CC[C@@H](O)[C@H](OC)C3)[C@H](C)[C@@H](O)CC1=O)[C@H](C)C[C@@H]2OC,1.7µM,.,.,1.5µM
Cc1ccc(C)c(NC(=O)Cc2coc3cc(C)cc(C)c23)c1,.,.,-,.
O=C(NC1CCCC1)N[C@@H]1CC[C@@H](CC(=O)N2CCOCC2)O[C@@H]1CO,.,.,-,.
Cc1cc(C)cc(NC(=O)c2ccc(NC(=O)c3ccco3)cc2)c1,?,?,-,-
CC(C)(C)C1CCC(OC(=O)C[N+]2(C)CCCCC2)CC1 (stereo unspecified),12µM,-,-62,-
CCCCCCCCC(=O)N1CCN(c2cc3c(cc2F)c(=O)c(C(=O)O)cn3CC)CC1,?,-,-,?
CN(C(=O)c1cccc(NC(=O)c2ccccc2)c1)C1CCCCC1,-,-,-,-
O=C(O)c1ccc(N/N=C/c2ccncc2)cc1,-,-,-,-
CC1=C(C(=O)OCc2ccc3c(c2)OCO3)C(c2ccccc2)NC(=O)N1 (stereo unspecified),.,?,-92,-
COc1ccc(-c2noc3c2-c2nc(-c4c(F)cccc4F)sc2CC3)cc1,-,3.5µM,-,-
CCOC(=O)c1ccc(N2CCN(c3cc(C)ccc3C)CC2)c(NC(=O)Nc2ccccc2)c1,.,.,-,.
CCC(=O)Nc1cccc(-c2ccc(N3CCC(C)CC3)nn2)c1,-,-,-67,-
COCCCNC(=O)c1cccc(S(=O)(=O)N2CC3(C)CC2CC(C)(C)C3)c1 (stereo unspecified),?,-,-,-
O=[N+]([O-])c1cccc(C2NCC(c3ccccc3Cl)c3c2[nH]c2ccccc32)c1 (stereo unspecified),-,-,-,13µM
C/C=C\C=C\C(=O)N1CC2(CC(c3cccc(NC(=O)COc4ccc(Cl)cc4)c3)=NO2)C[C@H]1C(N)=O (stereo partly specified),13.1µM,-,-,10.4µM
SMILES,Pf growth 48h,HCV inh,HCMV antiviral,Pf growth 96h
COc1ccc(NC(=O)CC2C(=O)N(c3ccc(OC)cc3)C(=O)N2CCC2=CCCCC2)cc1 (stereo unspecified),.,.,-,.
COc1cc2c(c(OC)c1OC)-c1c(cc3c(c1OC)OCO3)[C@@H](OC(C)=O)[C@H](C)[C@H](C)C2,13µM,-,-,10µM
COc1cccc(CNC(=O)c2ccc3nc(CCc4ccccc4)oc3c2)c1OC,.,.,-,.
CC(C)CC(c1nnnn1CC1CCCO1)N1CCN(c2nc3ccccc3s2)CC1 (stereo unspecified),?,-,-,-
Cc1ccc(N(CC(=O)Nc2cc(C)cc(C)c2)S(=O)(=O)c2c(C)noc2C)cc1,-,?,-85,-
CCn1cc(C(=O)N2CCN(c3cccc(Cl)c3)CC2)c(=O)c2cc(S(=O)(=O)N3CCOCC3)ccc21,.,.,-,.
CC1C/C(=C\c2cccnc2)C(=O)/C(=C/c2cccnc2)C1 (stereo unspecified),3.7µM,?,-101,-
Cc1sc2c(c1C)c(=O)n(-c1cccc(C(F)(F)F)c1)c(=O)n2Cc1ccc(F)cc1,.,.,-,.
Cc1cccnc1NC(=O)c1ccc(Cl)c(S(=O)(=O)N2CCCCCC2)c1,?,-,-,?
Cn1c(=O)oc2cc(S(=O)(=O)NCCN3CCc4ccccc4C3)ccc21,-,-,-,8.3µM
COc1ccc(C)c2sc(NC(=O)c3ccc(S(=O)(=O)N4CCOCC4)cc3)nc12,.,.,-,.
O=c1[nH]c(Nc2nc3ccccc3o2)nc2c1CCCC2,-,-,-99,-
CCC(C)NC(=O)c1c(C)oc2ncn(CC(C)C)c(=O)c12 (stereo unspecified),.,.,-,.
Cc1ccc(NC(=O)C(=O)NCC(c2cccnc2)N2CCN(C)CC2)cc1C (stereo unspecified),.,.,-,.
CCc1noc2nc(C)n(CC(=O)O)c(=O)c12,.,.,-,.
CCOc1ccc2nc(N3CCC(C(=O)N4CCN(c5ccccn5)CC4)CC3)sc2c1,?,6.3µM,.,-
COc1ccc2c(c1)sc1ncc(C(=O)NCc3ccccc3F)c(=O)n12,.,.,-,.
CC1=C(/C=C/C(C)=C/C=C/C(C)=C/C(=O)Oc2c(C)c(C)c3c(c2C)CC[C@@](C)(CCC[C@H](C)CCC[C@H](C)CCCC(C)C)O3)C(C)(C)CCC1,-,.,.,-
Cc1ccc(NS(=O)(=O)c2ccc(Br)s2)nc1,-,3.55µM,?,-
COc1ccccc1N(CC(=O)N(c1ccccc1)C(C)C)S(=O)(=O)c1cccs1,-,-,-,9.3µM
CN(C)C(=O)c1ccc(=O)n(Cc2ccc(Cl)cc2Cl)c1,-[0.00184 µM],-,.,-
COc1ccc(/C=C/C(=O)N(C(C)C)C(C)C)cc1Br,6.6µM,-,-,?
C[n+]1ccn(CC(=O)c2cc(C(C)(C)C)c(O)c(C(C)(C)C)c2)c1,9.3µM,-,-,-
CCc1ccccc1NC(=O)Nc1cc(C(=O)NCc2ccccc2OC)ccc1N1CCCC1,.,.,-,.
O=C(Cn1c(=O)c2c(ncn2Cc2ccccc2)n(Cc2ccccc2)c1=O)N1CCc2ccccc21,3.3µM,-,-,.
SMILES,Pf growth 48h,HCV inh,HCMV antiviral,Pf growth 96h
CCNC(=O)c1c(C)oc2ncn(C)c(=O)c12,.,.,-,.
CCOc1ccc(NC(=O)c2ccc(NC(=O)c3ccccc3Br)cc2)cc1,-,5µM,-,-
Cc1ccc(S(=O)(=O)N2CC(=NO)C2)cc1,-,-,-,13µM
CC(=O)c1cccc(NC(=O)CC2CCCC2)c1,-,-,-,-
Cc1nn(Cc2ccc(Cl)c(Cl)c2)c(C)c1NC(=O)c1cc(CC(C)C)on1,?,11µM,-,0.33µM
O=C(NCc1ccc(Cl)cc1)c1ccncc1,-,-,-,?
COc1ccc(F)c(CN2CCN(CCc3ccccc3)C(CCO)C2)c1 (stereo unspecified),-,-,-,3.7µM
O=P(CCCCCCCCCP(=O)(c1ccccc1)c1ccccc1)(c1ccccc1)c1ccccc1,1.3µM,14µM,-,.
CCOc1ccccc1N(C(=O)c1ccccc1Cl)C1=NC(C)(C)CS1,?,?,-,?
COc1ccc(-c2noc(N3CCC(C(=O)Nc4ccc(F)cc4)CC3)n2)cc1,-,-,-,-
COC(=O)c1ccc(CSc2nnc(-c3c[nH]c4ccccc34)n2C)o1,.,-,-,?
CCOC(=O)c1ccc(N2C(=O)c3[nH]nc(-c4ccc(OC)cc4)c3C2c2ccc(C)cc2)cc1 (stereo unspecified),.,.,-83,.
COCCCNC(=O)Cc1c(C)c2c(cc(C)c3c(C(C)(C)C)coc32)oc1=O,-,11µM,-,-
